Data as given in PMC7862700, “An all-to-all approach to the identification of sequence-specific readers for epigenetic DNA modifications on cytosine”.

Assays:
Assay in all cases: DAPPL (digital affinity profiling via proximity ligation, sequencing); 10 mM Tris-HCl pH 7.5, 50 mM NaCl, 1 mM DTT, 4% glycerol, room temperature, 30 min; GST-TFs on glutathione beads, 16-mer random dsDNA library, 0.1% formaldehyde crosslink after washing; high values mean tight binding
Details in all cases: protein: recombinant; tags: N-terminal GST; dsDNA, one strand shown
ERF = target: T1, ERF (Homo sapiens, UniProt P50548 1-548)
T1 sequence: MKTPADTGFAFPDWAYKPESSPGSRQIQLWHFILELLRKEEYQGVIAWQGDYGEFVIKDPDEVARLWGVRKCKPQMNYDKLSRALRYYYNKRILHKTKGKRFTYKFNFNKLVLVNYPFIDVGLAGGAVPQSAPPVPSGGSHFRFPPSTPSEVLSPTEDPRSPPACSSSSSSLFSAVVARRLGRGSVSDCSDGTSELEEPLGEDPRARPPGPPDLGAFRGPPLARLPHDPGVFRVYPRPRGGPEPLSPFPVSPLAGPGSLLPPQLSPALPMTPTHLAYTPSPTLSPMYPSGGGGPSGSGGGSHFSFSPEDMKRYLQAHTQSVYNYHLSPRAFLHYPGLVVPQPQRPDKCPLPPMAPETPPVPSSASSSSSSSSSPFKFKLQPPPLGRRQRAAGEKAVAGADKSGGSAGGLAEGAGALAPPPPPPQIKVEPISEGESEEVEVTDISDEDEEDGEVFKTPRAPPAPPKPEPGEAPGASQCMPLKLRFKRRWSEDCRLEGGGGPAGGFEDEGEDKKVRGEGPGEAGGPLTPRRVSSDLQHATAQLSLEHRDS
Method in brief: (§1)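 Binding signal is each hexamer's read frequency for a factor divided by its frequency in the tag-only sample. The factors were GST-fused human transcription factors from yeast, captured on glutathione beads, DNA-barcoded and pooled with that sample. Pools were incubated with 200 nmole of a random double-stranded 16-mer DNA library in Tris/NaCl/DTT/glycerol buffer at room temperature for 30 min, then washed, crosslinked with 0.1% formaldehyde, proximity-ligated with BsaI/T4 ligase (1 h, 37 °C), PCR-amplified and sequenced on an Illumina NextSeq500.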

ETV3L = target: T2, ETV3L (Homo sapiens, UniProt Q6ZN32 1-361)
T2 sequence: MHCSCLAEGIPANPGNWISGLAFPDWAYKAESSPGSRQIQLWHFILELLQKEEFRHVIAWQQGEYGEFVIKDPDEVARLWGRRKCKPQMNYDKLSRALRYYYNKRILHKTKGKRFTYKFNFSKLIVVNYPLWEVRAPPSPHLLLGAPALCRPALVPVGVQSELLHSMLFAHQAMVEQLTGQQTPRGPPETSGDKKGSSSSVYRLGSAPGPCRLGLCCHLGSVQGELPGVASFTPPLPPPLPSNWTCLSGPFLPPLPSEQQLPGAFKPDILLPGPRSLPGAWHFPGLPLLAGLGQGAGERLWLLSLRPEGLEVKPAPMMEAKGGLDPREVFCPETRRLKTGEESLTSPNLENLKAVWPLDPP
Method in brief: as §1

ETS2 = target: T3, ETS2 (Homo sapiens, UniProt P15036 1-469)
T3 sequence: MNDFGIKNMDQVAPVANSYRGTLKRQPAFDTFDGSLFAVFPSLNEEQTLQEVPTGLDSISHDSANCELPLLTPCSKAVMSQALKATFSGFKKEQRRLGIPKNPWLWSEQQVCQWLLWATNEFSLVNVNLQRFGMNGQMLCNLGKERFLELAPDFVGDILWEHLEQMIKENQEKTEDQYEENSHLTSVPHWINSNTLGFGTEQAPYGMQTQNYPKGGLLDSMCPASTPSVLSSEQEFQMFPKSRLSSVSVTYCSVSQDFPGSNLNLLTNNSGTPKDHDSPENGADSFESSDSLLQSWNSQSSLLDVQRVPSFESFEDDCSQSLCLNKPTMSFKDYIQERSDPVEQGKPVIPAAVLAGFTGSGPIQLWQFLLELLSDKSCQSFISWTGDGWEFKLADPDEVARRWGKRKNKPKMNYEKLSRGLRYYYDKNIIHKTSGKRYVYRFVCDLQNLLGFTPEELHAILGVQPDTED
Method in brief: as §1

SPDEF = target: T4, SPDEF (Homo sapiens, UniProt O95238 1-335)
T4 sequence: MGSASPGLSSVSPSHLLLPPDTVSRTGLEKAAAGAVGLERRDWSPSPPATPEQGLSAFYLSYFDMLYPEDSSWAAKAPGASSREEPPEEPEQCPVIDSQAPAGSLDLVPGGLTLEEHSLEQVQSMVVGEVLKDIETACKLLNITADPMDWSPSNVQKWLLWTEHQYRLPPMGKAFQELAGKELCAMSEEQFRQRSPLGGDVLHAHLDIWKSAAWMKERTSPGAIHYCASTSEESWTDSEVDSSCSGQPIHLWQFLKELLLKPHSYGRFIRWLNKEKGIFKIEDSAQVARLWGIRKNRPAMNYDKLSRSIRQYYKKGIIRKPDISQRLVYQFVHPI
Method in brief: as §1

ETV7 = target: T5, ETV7 (Homo sapiens, UniProt Q9Y603 1-341)
T5 sequence: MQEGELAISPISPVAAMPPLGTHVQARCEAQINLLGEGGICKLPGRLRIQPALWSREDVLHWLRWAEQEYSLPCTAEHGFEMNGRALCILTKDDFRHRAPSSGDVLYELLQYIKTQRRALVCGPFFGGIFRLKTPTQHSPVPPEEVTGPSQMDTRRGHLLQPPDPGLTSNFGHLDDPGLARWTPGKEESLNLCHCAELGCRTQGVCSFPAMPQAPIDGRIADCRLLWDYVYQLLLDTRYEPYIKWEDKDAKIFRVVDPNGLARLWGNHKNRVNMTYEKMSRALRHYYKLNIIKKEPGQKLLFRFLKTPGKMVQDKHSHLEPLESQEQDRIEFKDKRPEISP
Method in brief: as §1

ELF5 = target: T6, ELF5 (Homo sapiens, UniProt Q9UKW6-2 1-255)
T6 sequence: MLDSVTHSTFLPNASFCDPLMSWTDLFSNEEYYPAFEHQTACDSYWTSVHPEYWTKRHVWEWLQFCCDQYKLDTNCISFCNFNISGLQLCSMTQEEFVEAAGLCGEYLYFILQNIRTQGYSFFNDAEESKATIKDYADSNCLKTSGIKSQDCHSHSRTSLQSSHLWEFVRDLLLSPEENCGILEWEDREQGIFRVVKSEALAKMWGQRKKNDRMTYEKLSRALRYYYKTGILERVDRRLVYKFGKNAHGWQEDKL
Method in brief: as §1

ETV3 = target: T7, ETV3 (Homo sapiens, UniProt P41162-2 1-143)
T7 sequence: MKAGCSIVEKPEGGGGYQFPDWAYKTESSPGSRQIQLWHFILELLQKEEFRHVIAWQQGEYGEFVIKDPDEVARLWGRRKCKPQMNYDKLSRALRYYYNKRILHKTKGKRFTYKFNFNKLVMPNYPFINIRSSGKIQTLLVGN
Method in brief: as §1

ETV6 = ETV6 (Homo sapiens, UniProt P41212 1-452)
Method in brief: as §1

Sequence of ETV6 (P41212 whole entry): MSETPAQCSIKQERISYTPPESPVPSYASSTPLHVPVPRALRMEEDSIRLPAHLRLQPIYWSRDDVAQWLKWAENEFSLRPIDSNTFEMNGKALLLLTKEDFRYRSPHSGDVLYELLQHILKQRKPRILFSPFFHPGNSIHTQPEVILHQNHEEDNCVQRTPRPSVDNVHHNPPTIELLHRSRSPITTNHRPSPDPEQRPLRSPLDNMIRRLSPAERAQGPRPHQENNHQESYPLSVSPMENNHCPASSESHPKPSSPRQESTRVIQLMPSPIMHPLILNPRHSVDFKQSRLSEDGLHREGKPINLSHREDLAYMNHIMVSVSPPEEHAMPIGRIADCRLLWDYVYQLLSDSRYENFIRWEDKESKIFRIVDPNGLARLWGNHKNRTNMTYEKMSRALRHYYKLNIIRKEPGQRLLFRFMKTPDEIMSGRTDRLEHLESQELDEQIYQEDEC

TTTATG
binding signal (ERF): 1.31 fold enrichment (6-mer frequency, TF over GST control) | binding signal (ETV3L): 1.36 fold enrichment (6-mer frequency, TF over GST control) | binding signal (ETS2): 1.32 fold enrichment (6-mer frequency, TF over GST control) | binding signal (SPDEF): 1.29 fold enrichment (6-mer frequency, TF over GST control) | binding signal (ETV7): 1.32 fold enrichment (6-mer frequency, TF over GST control) | binding signal (ELF5): 1.29 fold enrichment (6-mer frequency, TF over GST control) | binding signal (ETV3): 1.36 fold enrichment (6-mer frequency, TF over GST control) | binding signal (ETV6): 1.33 fold enrichment (6-mer frequency, TF over GST control)

TATGGA
binding signal (ERF): 1.16 fold enrichment (6-mer frequency, TF over GST control) | binding signal (ETV3L): 1.13 fold enrichment (6-mer frequency, TF over GST control) | binding signal (ETS2): 1.12 fold enrichment (6-mer frequency, TF over GST control) | binding signal (SPDEF): 1.18 fold enrichment (6-mer frequency, TF over GST control) | binding signal (ETV7): 1.26 fold enrichment (6-mer frequency, TF over GST control) | binding signal (ELF5): 1.08 fold enrichment (6-mer frequency, TF over GST control) | binding signal (ETV3): 1.22 fold enrichment (6-mer frequency, TF over GST control) | binding signal (ETV6): 1.05 fold enrichment (6-mer frequency, TF over GST control)

AAAATA
binding signal (ERF): 1.27 fold enrichment (6-mer frequency, TF over GST control) | binding signal (ETV3L): 1.14 fold enrichment (6-mer frequency, TF over GST control) | binding signal (ETS2): 1.24 fold enrichment (6-mer frequency, TF over GST control) | binding signal (SPDEF): 1.06 fold enrichment (6-mer frequency, TF over GST control) | binding signal (ETV7): 1.22 fold enrichment (6-mer frequency, TF over GST control) | binding signal (ELF5): 1.2 fold enrichment (6-mer frequency, TF over GST control) | binding signal (ETV3): 1.13 fold enrichment (6-mer frequency, TF over GST control) | binding signal (ETV6): 1.25 fold enrichment (6-mer frequency, TF over GST control)

TATATT
binding signal (ERF): 1.43 fold enrichment (6-mer frequency, TF over GST control) | binding signal (ETV3L): 1.5 fold enrichment (6-mer frequency, TF over GST control) | binding signal (ETS2): 1.31 fold enrichment (6-mer frequency, TF over GST control) | binding signal (SPDEF): 1.32 fold enrichment (6-mer frequency, TF over GST control) | binding signal (ETV7): 1.4 fold enrichment (6-mer frequency, TF over GST control) | binding signal (ELF5): 1.35 fold enrichment (6-mer frequency, TF over GST control) | binding signal (ETV3): 1.44 fold enrichment (6-mer frequency, TF over GST control) | binding signal (ETV6): 1.37 fold enrichment (6-mer frequency, TF over GST control)

ATCTAG
binding signal (ERF): 1.18 fold enrichment (6-mer frequency, TF over GST control) | binding signal (ETV3L): 1.08 fold enrichment (6-mer frequency, TF over GST control) | binding signal (ETS2): 1.11 fold enrichment (6-mer frequency, TF over GST control) | binding signal (SPDEF): 1.03 fold enrichment (6-mer frequency, TF over GST control) | binding signal (ETV7): 1.19 fold enrichment (6-mer frequency, TF over GST control) | binding signal (ELF5): 1.1 fold enrichment (6-mer frequency, TF over GST control) | binding signal (ETV3): 1.07 fold enrichment (6-mer frequency, TF over GST control) | binding signal (ETV6): 1.05 fold enrichment (6-mer frequency, TF over GST control)

AATGAC
binding signal (ERF): 1.35 fold enrichment (6-mer frequency, TF over GST control) | binding signal (ETV3L): 1.43 fold enrichment (6-mer frequency, TF over GST control) | binding signal (ETS2): 1.45 fold enrichment (6-mer frequency, TF over GST control) | binding signal (SPDEF): 1.37 fold enrichment (6-mer frequency, TF over GST control) | binding signal (ETV7): 1.29 fold enrichment (6-mer frequency, TF over GST control) | binding signal (ELF5): 1.36 fold enrichment (6-mer frequency, TF over GST control) | binding signal (ETV3): 1.35 fold enrichment (6-mer frequency, TF over GST control) | binding signal (ETV6): 1.49 fold enrichment (6-mer frequency, TF over GST control)
